# From PubChem BioAssay AID1851 (National Center for Advancing Translational Sciences (NCATS), 2009)
# Screen size: about 16,000 compounds; about 2,600 (16%) were called active. Not shown: some 20% with an inconclusive outcome. These entries were drawn from the full list. A number with no mark means an inactive call. Calls come from the whole dose curve; as a rule, active = well fitted curve in the direction sought with a large enough effect; inconclusive = small, poorly fitted or top-dose-only effect, or effect the other way; inactive = no such curve, though single readings can be large or run the other way.
# Biological target: Cytochrome P450 2D6 (Homo sapiens) (UniProt P10635)
# Experiment: Cytochrome panel assay with activity outcomes
# Conditions: recombinant CYP, pro-luciferin dealkylation, luminescence, p450-cyp2d6; series mostly up to 57.1 µM; activity, negative = inhibition: at the top concentration
# % is set by controls: 0 for no effect and ±100 for the full control effect.
# Cytochrome P450 2D6 (Homo sapiens), sequence (P10635 whole entry, looked up): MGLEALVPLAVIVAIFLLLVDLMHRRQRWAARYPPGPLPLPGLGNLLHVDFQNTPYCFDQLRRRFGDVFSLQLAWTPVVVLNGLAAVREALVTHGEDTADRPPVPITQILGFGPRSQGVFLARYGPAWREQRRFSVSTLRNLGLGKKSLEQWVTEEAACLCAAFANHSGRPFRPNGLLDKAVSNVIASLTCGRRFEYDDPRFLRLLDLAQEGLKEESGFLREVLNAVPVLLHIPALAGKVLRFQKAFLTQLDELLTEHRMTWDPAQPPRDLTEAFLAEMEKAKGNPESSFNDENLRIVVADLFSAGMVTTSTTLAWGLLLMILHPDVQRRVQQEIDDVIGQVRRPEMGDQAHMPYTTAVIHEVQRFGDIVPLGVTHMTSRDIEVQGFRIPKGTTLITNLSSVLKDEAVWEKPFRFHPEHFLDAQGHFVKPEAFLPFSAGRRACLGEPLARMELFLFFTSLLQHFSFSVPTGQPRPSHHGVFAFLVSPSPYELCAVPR
Compound,"activity, negative = inhibition",AC50
COc1cc(C(=O)Nc2ccc(-c3nnc(-c4ccco4)o3)cc2)cc(OC)c1OC,12.8%,
COc1ccc(C(=O)Nc2cccc(OC(=O)c3ccc(C)c(C)c3)c2)cc1,-14%,
CN(C)c1ncc2nc(-c3cc(F)cc(F)c3)c(=O)n(Cc3ccc(F)cc3)c2n1,10%,
CCOc1ccc(NC(=O)CCNS(=O)(=O)c2ccc3c(c2)c(=O)n(C)c(=O)n3C)cc1,6.62%,
Cc1ccccc1C(=O)Nc1ccc(N2CCOCC2)nc1,-3.03%,
CCOC(=O)CSc1nc2c(cnn2-c2ccc(C)cc2)c(=O)[nH]1,7.23%,
Cc1n[nH]c(C)c1N=Nc1cc(Cl)ccc1Cl,-10.6%,
CN(C)C(=O)Oc1cccc([N+](C)(C)C)c1,3.32%,
N[C@]1(C(=O)O)CCc2cc(P(=O)(O)O)ccc21,12.2%,
CC(C)(C)c1cc2c(O)c(c1)Cc1cc(C(C)(C)C)cc(c1O)Cc1cc(C(C)(C)C)cc(c1O)Cc1cc(C(C)(C)C)cc(c1O)Cc1cc(C(C)(C)C)cc(c1O)Cc1cc(C(C)(C)C)cc(c1O)Cc1cc(C(C)(C)C)cc(c1O)Cc1cc(C(C)(C)C)cc(c1O)C2,12.2% [at 11.4 µM],
COc1ccc(N2CCN(C(=S)Nc3cc(C)ccc3C)CC2)cc1,-18.8%,
Nc1cccc(OCc2nc(N)nc(N)c2-c2ccc(Cl)cc2)c1,-14.7% [at 11.4 µM],
O=C1CN2CCN(CC2)CC(=O)Nc2ccc(cc2)S(=O)(=O)c2ccc(cc2)NC(=O)CN2CCN(CC2)CC(=O)Nc2ccc(cc2)S(=O)(=O)c2ccc(cc2)N1,0.0037% [at 11.4 µM],
CCc1cccc(NC(=O)CN(C)S(=O)(=O)c2cnc[nH]2)c1,-12.6%,
CCOc1cc(NC(=S)Nc2cccc(C)c2)c(OCC)cc1NC(=O)CC(C)C,-15.7%,
COc1ccccc1CC(=O)O/N=C(\N)Cc1cccc2ccccc12,-5.92%,
CN(C)C(=O)c1ccc(-c2cc(NCc3cccnc3)ncn2)cc1,-7.64%,
Cc1ccc(NC(=O)Cn2nc([N+](=O)[O-])c(Br)c2C)cc1C,-22.2%,
Cc1cc(C)c(O)c(Cc2cccc(Cc3cc(C)cc(C)c3O)c2O)c1,12.6% [at 11.4 µM],

Compound,"activity, negative = inhibition",AC50
CCN1CCN(C(=S)c2ccc(Br)cc2)CC1,,1 µM (active)
COc1cccc(-c2cncnc2NCc2ccccc2OC)c1,,7.94 µM (active)
COc1ccc(Cl)cc1N=Nc1ncc[nH]1,,2.51 µM (active)
COC(=O)CSc1nnc(CNc2ccc(Cl)cc2)n1-c1ccccc1,-11.7%,
COc1ccc(-c2cc(C(F)(F)F)n3ncc(C(=O)NCC4CCCO4)c3n2)cc1OC (configuration not stated),3.76%,
O=C(O)c1nnsc1COCc1ccccc1,7.15% [at 11.4 µM],
FC(F)(F)c1cc(C(F)(F)F)c2ccc(N/N=C/c3cccc(Cl)c3)nc2n1,13.3%,
CN(C)Cc1ccccc1-c1ccc2ncnc(N(C)Cc3ccco3)c2c1,,2 µM (active)
CCc1nnc(NC(=O)CSc2nc3cc4c(cc3cc2C)OCCO4)s1,-3.67%,
O=C(NC1CCN(Cc2ccccc2)CC1)c1ccc(I)cc1,,12.6 µM (active)
Cn1cccc1C(=O)N1CCC[C@@]2(CCN(Cc3ccccc3)C2)C1,,2 µM (active)
O=C(NCCOC(=O)c1ccc(C(=O)OCCNC(=O)c2cccnc2)s1)c1cccnc1,-19.5%,
CCCS(=O)(=O)N1CCCC(C(=O)NCCCOC(C)C)C1 (configuration not stated),32.2%,
CCNc1ncc2nc(-c3cc(F)cc(F)c3)c(=O)n(CCc3ccccc3)c2n1,,15.8 µM (active)
CC(C)N(Cc1ccccc1)S(=O)(=O)c1n[nH]c(C(C)(C)C)n1,14.9% [at 11.4 µM],
COc1ccc(CN[C@H](C)C(=O)O)cc1,6.89% [at 11.4 µM],
COC(=O)[C@@]1(Cc2ccccc2)[C@H]2c3cc(C(=O)N4CCCC4)[nH]c3C[C@H]2CN1C(=O)c1ccccc1,-16.7%,
O=C(Cc1ncc(C(F)(F)F)cc1Cl)Nc1cccc(Br)c1,,0.398 µM (active)
CCCCCCCC/C=C\CCCCCCCC(=O)NCc1ccc(O)c(OC)c1,,3.16 µM (active)

Compound,"activity, negative = inhibition",AC50
COc1ccc(NC(=O)C2(c3ccc(NC(=O)c4ccc(OC(C)=O)cc4)cc3)CCCC2)cc1,-0.389%,
O=c1cc(CF)[nH]c(=S)[nH]1,11.9% [at 11.4 µM],
NC1CCN(c2cccc(Cl)n2)CC1,,10 µM (active)
O=C(N[C@@H](c1ccccc1)[C@@H]1C[C@H]1C(=O)NCc1ccccn1)OCc1ccccc1,1.41%,
COc1ccc(-n2c(C)nn(C)c2=O)cc1,-17.9%,
CCOC(=O)C1=C(c2ccccc2)OC(N)=C(C#N)C1c1ccc(Cl)s1 (configuration not stated),-27.2%,
CC/C(=N/Nc1ccccc1)c1cnnc(SC)n1,-10.2%,
CC(C)=CCC/C(C)=C/CO/N=C1/C[C@@H](O)[C@@H](O)[C@@H]2[C@H]3C(=O)N(c4ccc(F)cc4F)C(=O)[C@@H]3CC[C@H]12,6.74% [at 11.4 µM],
O=c1cc(N2CCN(c3ccccc3)CC2)[nH]c(=O)n1C1CCCCC1,,inactive
Cn1cccc1C(=O)N1CCC[C@@]2(CCN(Cc3cc(C(F)(F)F)cc(C(F)(F)F)c3)C2)C1,,3.98 µM (active)
CC1CCCC(C)N1CCNC(=O)Cn1nc(-c2ccccc2)ccc1=O (configuration not stated),,22.4 µM (active)
COc1ncc2nc(-c3cccs3)c(=O)n(CCc3ccccc3)c2n1,-3.39%,
CNc1cc(NS(=O)(=O)c2ccc(N)cc2)nc(NC)n1,-1.07%,
CN(C)Cc1ccccc1-c1nc(NC2CC2)c2ccccc2n1,,3.98 µM (active)
COc1cc2nc(N3CC=[N+](C(=O)c4ccco4)CC3)nc(N)c2cc1OC,-10%,
COc1ccc(CC(=S)N2CCOCC2)cc1OC,0.628%,
COc1ccc2[nH]cc(CCNc3ncncc3-c3ccccc3C(F)(F)F)c2c1,,2 µM (active)
OC[C@@H]1O[C@@H](n2cnc3c(NC4CCCCC4)ncnc32)[C@@H](O)[C@H]1O,-1.5%,
N/C(=N\O)C1COc2ccccc2O1 (configuration not stated),-13.4%,
